Assay results from PubChem BioAssay (EPA / NIEHS).
Active and inactive are the calls of the source. Rule for the calls: active = hit-call score of the fitted dose curve at least 0.9, where 1 is the maximum; inactive = score below 0.9.

What was measured:
[1] = molecular target: Nuclear respiratory factor 1 (Homo sapiens) (UniProt Q16656); assay: ATG_NRF1_CIS: Attagene CIS-FACTORIAL HepG2 Assay for human Nuclear Respiratory Factor 1 (NRF1) Orphan Gene (AID 2282987); settings: HepG2 NRF1 cis-element reporter, Attagene multiplex; actives raise or lower the signal
Method in brief: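 Multiplexed cis-reporter assay, HepG2 cells, 24 h treatment. Total RNA → oligo(dT) RT → PCR with reporter-specific primers → 6-FAM primer extension → HpaI cut → CE. Bidirectional fit vs DMSO.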

[2] = ATG_NFI_CIS: Attagene CIS-FACTORIAL HepG2 Assay for human Nuclear Factor I (NFI) (AID 2282989); settings: HepG2 cis-regulatory reporter, NFI response element transcription; actives raise or lower the signal
Method in brief: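 Reporter transcripts were measured by RT-PCR with fluorescent primer extension and capillary electrophoresis 24 h post-treatment. HepG2 cells carried transiently transfected cis-regulated reporter constructs reporting endogenous factor activity; gain or loss fitted against DMSO baseline.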

[3] = molecular target: Myc proto-oncogene protein (Homo sapiens) (UniProt P01106); assay: ATG_Myc_CIS: Attagene CIS-FACTORIAL HepG2 Assay for human Myelocytomatosis (Myc) Proto-Oncogene Transcription Factor (AID 2282990); settings: HepG2, Attagene cis-reporter transcription factor activity; actives raise or lower the signal
Method in brief: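 Transiently transfected HepG2 cells bearing cis-promoter reporter units for endogenous transcription factors; 24 h exposure. Reporter mRNA measured by RT-PCR, 6-FAM primer extension, HpaI cut and capillary electrophoresis; bidirectional fit relative to DMSO.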

[4] = ATG_NF_kB_CIS: Attagene CIS-FACTORIAL HepG2 Assay for human Nuclear Factor Kappa B (NF-kB) (AID 2282991); settings: HepG2 Attagene cis-factorial NF-kB reporter mRNA; actives raise or lower the signal
Method in brief: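 Transient MRTU transfection of human HepG2 liver cells → 24 h chemical exposure → total RNA, oligo(dT) RT → PCR, 6-FAM primer extension, HpaI digest 2 h 37 C → CE fragment analysis. Bidirectional fitting, DMSO negative control.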

[5] = ATG_NRF2_ARE_CIS: Attagene CIS-FACTORIAL HepG2 Assay for human Nuclear Factor Erythroid 2 Related Factor 2 (NFR2) response to Antioxidant Response Elements (ARE) (AID 2282992); settings: HepG2 Attagene ARE/NRF2 reporter, transcription factor activity; actives raise or lower the signal;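 for AC50: reporter mRNA level measured by RT-PCR and capillary electrophoresis fluorescence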
Method in brief: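 HepG2 cells transiently transfected with multiplexed cis-element reporter constructs, 24 h after chemical dosing; reporter mRNA quantified by RT-PCR, fluorescent primer extension, HpaI digestion and capillary electrophoresis. Bidirectional fit relative to DMSO.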

[6] = ATG_Oct_MLP_CIS: Attagene CIS-FACTORIAL HepG2 Assay for human Octamer-Binding Transcription Factor (Oct) (AID 2282993); settings: HepG2 Attagene cis-factorial Oct reporter, mRNA; actives raise or lower the signal
Method in brief: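 Readout is reporter transcript level from RT-PCR with fluorescent primer extension and capillary electrophoresis, fitted in both directions against DMSO. Transfected HepG2 reporter units report endogenous factor activity after 24 h dosing.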

[7] = molecular target: Cellular tumor antigen p53 (Homo sapiens) (UniProt P04637); assay: ATG_p53_CIS: Attagene CIS-FACTORIAL HepG2 Assay for human p53 Transcription Factor (AID 2282994); settings: HepG2 p53 cis-element reporter, Attagene mRNA; actives raise or lower the signal
Method in brief: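 HepG2 cells transiently transfected with cis-regulated multiple reporter transcription units, dosed 24 h. Reporter mRNA measured by RT-PCR, 6-FAM primer extension, HpaI digestion and capillary electrophoresis; bidirectional fit relative to DMSO.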

Measured: AC50

Sequence of Nuclear respiratory factor 1 (Homo sapiens) (Q16656 whole entry, looked up): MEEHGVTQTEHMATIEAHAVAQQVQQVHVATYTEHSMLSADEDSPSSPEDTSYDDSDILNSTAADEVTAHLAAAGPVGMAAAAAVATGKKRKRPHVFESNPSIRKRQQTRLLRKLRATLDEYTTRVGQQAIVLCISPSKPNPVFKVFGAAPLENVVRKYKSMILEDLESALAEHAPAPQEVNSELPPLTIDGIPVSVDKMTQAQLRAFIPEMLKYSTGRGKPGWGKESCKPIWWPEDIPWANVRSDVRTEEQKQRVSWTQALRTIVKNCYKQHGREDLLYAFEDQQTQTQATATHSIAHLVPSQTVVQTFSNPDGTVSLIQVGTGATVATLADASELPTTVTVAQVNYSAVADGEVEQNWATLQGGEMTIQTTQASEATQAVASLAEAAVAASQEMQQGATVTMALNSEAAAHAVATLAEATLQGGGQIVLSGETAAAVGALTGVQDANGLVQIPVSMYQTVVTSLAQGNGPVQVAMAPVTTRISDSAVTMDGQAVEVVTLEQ
Sequence of Cellular tumor antigen p53 (Homo sapiens) (P04637 whole entry, looked up): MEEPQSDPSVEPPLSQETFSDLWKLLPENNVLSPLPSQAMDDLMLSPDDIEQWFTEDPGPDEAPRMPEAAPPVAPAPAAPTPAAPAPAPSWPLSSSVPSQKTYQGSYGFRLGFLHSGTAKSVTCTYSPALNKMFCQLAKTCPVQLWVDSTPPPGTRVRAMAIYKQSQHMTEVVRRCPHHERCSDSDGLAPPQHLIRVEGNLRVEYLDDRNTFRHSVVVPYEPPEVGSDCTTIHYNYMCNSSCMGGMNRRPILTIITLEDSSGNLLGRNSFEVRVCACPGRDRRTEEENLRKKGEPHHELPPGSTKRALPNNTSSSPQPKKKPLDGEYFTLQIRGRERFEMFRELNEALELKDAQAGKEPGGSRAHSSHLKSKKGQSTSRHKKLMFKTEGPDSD
Sequence of Myc proto-oncogene protein (Homo sapiens) (P01106 whole entry, looked up): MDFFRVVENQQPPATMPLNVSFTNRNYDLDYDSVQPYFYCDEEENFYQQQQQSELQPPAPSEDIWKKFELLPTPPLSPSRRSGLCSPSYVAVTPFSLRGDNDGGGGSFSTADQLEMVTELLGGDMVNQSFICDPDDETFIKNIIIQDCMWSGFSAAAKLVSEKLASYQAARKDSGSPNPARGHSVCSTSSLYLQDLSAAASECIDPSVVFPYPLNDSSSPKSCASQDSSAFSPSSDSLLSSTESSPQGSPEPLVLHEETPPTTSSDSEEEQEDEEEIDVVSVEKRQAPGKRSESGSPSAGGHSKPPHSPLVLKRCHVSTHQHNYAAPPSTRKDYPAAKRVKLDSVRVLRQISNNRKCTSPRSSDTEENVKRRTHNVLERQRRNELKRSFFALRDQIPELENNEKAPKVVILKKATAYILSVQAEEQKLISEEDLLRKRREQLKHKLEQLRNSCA

CN(C)Cc1cc(CN(C)C)c(O)c(CN(C)C)c1
inactive: all assays above

CCc1cccc(C)c1N
inactive: all assays above

COC(C=C(C)CCC=C(C)C)OC
active: [5] 59.2 µM
inactive: all other assays above

CCCCCCCOC(=O)c1ccc(O)cc1
active: [5] 39.4 µM | [6] 46 µM
inactive: all other assays above

CC(=O)CCC1=C(C)CCCC1(C)C
active: [5] 49.1 µM
not listed: [7]
inactive: all other assays above

CCCCC(CC)COS(=O)(=O)O (configuration not stated)
not listed: [7]
inactive: all other assays above

CC1=CC(C)C(C=O)CC1 (configuration not stated)
active: [5] 14.1 µM
inactive: all other assays above

C=C(C)C(=O)OCC(O)COc1ccc(C(C)(C)c2ccc(OCC(O)COC(=O)C(=C)C)cc2)cc1 (configuration not stated)
active: [1] 130 µM | [5] 26.5 µM | [6] 17.8 µM
inactive: all other assays above

CCC(C)N (configuration not stated)
not listed: [7]
inactive: all other assays above

CC(C)(CO)COC(=O)C(C)(C)CO
inactive: all assays above

CCOC(=O)CC(=O)c1ccccc1
not listed: [7]
inactive: all other assays above

CC(C)c1ccc2ncccc2c1
active: [5] 64.6 µM
not listed: [7]
inactive: all other assays above

Cc1ccccc1CCO
inactive: all assays above

Cc1cc(=O)[nH]c(=O)[nH]1
inactive: all assays above

CCC(C)c1ccccc1 (configuration not stated)
inactive: all assays above

CCCCCCCCCC(C)=O
inactive: all assays above

Cc1ccc2c(c1)CCCN2
not listed: [7]
inactive: all other assays above

CCCCCCCCCC[N+](C)(CCCCCCCCCC)CCC[Si](OC)(OC)OC
active: [3] 14.6 µM | [5] 16 µM
not listed: [7]
inactive: all other assays above

CC1(C)CCC[C@]2(C)[C@H]3CC(=O)O[C@]3(C)CC[C@@H]12
active: [5] 30.3 µM
inactive: all other assays above

CC1CCC(C(C)(C)S)C(=O)C1 (configuration not stated)
inactive: all assays above

CC(C)(O)Cc1ccccc1
inactive: all assays above

c1ccc2cnccc2c1
inactive: all assays above

CCCCCCCCCCCC(=O)OCC
inactive: all assays above

CC1(C)[C@@H]2CC[C@@]1(C)C(=O)C2
inactive: all assays above

CC1=CCC2CC1C2(C)C (configuration not stated)
not listed: [7]
inactive: all other assays above

CCCCCCCCCCCCC
inactive: all assays above

CCCCCCCCCCCCCc1ccccc1
inactive: all assays above

CC(C)=CCl
inactive: all assays above

CCCCOC(=O)CCC(C)=O
not listed: [7]
inactive: all other assays above

C=CCOC(=O)c1ccc(C(=O)OCC=C)c(C(=O)OCC=C)c1
active: [5] 36.1 µM
not listed: [7]
inactive: all other assays above

CCOC(=O)c1ccccc1C
inactive: all assays above
